The source made the active and inactive calls.

For 35 compounds, z-score and composite z-score results are on record in PubChem BioAssay.

The nature of the first experiment: E. coli DRC41 culture turbidity changes, primary screen, E. coli filamentation inducer project, strain DRC41, OD650, 48 h (AID 1152).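 Also: E. coli MC1000 strain DRC41 lacking acrAB efflux pump and sulA.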 The note with it: E. coli DRC41 (acrAB sulA), higher = more signal, called active from +8 up or from −8 down.
`CC(C)[Si]1(C(C)C)OCc2cc(-c3ccc(-c4ccc(Cl)c(Cl)c4)o3)nc(-c3ccccc3)c21`: the z-score is -0.618 (inactive).
On to `CCCCCCc1nc(Cc2cc(OC)c(OC)c(OC)c2)cc2c1[Si](C(C)C)(C(C)C)OC2`, for which the z-score is -0.56 (inactive).
The same measure, in the same setting: to `C=CC[C@@H](OC(=O)Nc1ccc(SC)cc1)c1ccc(O)c(F)c1` belongs 0.959 (inactive); to `Cc1ccc(NN2C(C(O)c3c(F)cccc3Cl)C=CC3C(=O)N(C4CCCCC4)C(=O)C32)cc1` (stereo not drawn), 0.0905 (inactive); to `COc1ccc([Si](C)(C)[C@@H]2[C@@H](CC(=O)N(CCO)Cc3ccccc3)O[C@]3(C(=O)N(Cc4cccc(N5CCCCC5=O)c4)c4ccccc43)[C@H]2C)cc1`, 0.152 (inactive).
On to `NC(=O)[C@H]1[C@@H]2C(=O)O[C@@H](c3ccccc3)[C@@H](c3ccccc3)N2[C@@H](c2ccc(OCCO)cc2)[C@]12C(=O)Nc1ccc(C#CCCO)cc12`, for which the z-score is -0.628 (inactive).
Turning to `COc1cc(C(O)C2C=CC3C(=O)N(C)C(=O)C3N2Nc2ccccc2)cc(OC)c1OC` (stereo not drawn), the z-score was -0.283 (inactive).
As for `C#Cc1cc2ccccc2oc1=O`, the z-score was -1.44 (inactive).
In the case of `CC(=O)NCCCC[C@@H]1NC(=O)[C@@H]2C[C@H](C(=O)NCCCCCN)[C@H](c3cccc(OCCO)c3)N2C1=O`, the z-score was 2.26 (inactive).
In the case of `COc1ccc(CCNC(=O)[C@@]2(c3ccc([N+](=O)[O-])cc3)CC(=O)N(C3CCCCC3)[C@@H]2c2ccc(CO)cc2)cc1`, the z-score is 1.31 (inactive).
With `NCCCCCNC(=O)[C@@H]1C[C@@H]2C(=O)N[C@@H](CCCCN)C(=O)N2[C@@H]1c1ccc(O)cc1`, the z-score was -0.175 (inactive).
On to `NCCCCCNC(=O)[C@H]1C[C@H]2C(=O)N3CCC[C@H]3C(=O)N2[C@H]1c1cccc(OCCO)c1`, for which the z-score is -0.068 (inactive).
Turning to `COCCOC(=O)N1C(=O)[C@@]2(c3cc(C#CCCO)ccc31)[C@H](c1ccc(OCCO)cc1)N1[C@H](c3ccccc3)[C@H](c3ccccc3)OC(=O)[C@H]1[C@@H]2C(=O)Nc1nc2ccccc2s1`, the z-score was -0.0929 (inactive).
For the compound `COC(=O)C1=CC(CCCO)=CC(c2cccs2)N(C)C=C1C(=O)OC` (stereo not drawn), the z-score is -0.35 (inactive).
For `COCCOC(=O)N1C(=O)[C@@]2(c3cc(C#CC4(O)CCCCCC4)ccc31)[C@H](c1ccc(O)cc1)N1[C@H](c3ccccc3)[C@H](c3ccccc3)OC(=O)[C@H]1[C@@H]2C(=O)N1CCN(c2ncccn2)CC1`, the z-score is -0.533 (inactive).
The same measure, in the same setting: the value for `COc1ccc([Si](C)(C)[C@@H]2[C@@H](CCO)O[C@]3(C(=O)N(Cc4cccc(NC(=O)[C@H](C)O)c4)c4ccccc43)[C@H]2C)cc1` was -1.19 (inactive); that for `Cc1ccc(S[C@]2(C(=O)O)CC(=O)N(C3CCCCC3)[C@@H]2c2ccc(CO)cc2I)cc1` was 0.263 (inactive); that for `O=C1C[C@]2(c3ccc([N+](=O)[O-])cc3)C(=O)N(C3CC3)c3cc(CO)ccc3[C@H]2N1CC12CC3CC(CC(C3)C1)C2` was -0.829 (inactive).
As for `COCCCNC(=O)[C@@]1(Sc2ccc(C)cc2)CC(=O)N(C2Cc3ccccc3C2)[C@@H]1c1ccc(CO)cc1`, the z-score was 0.625 (inactive).
Consider `O=C1OCCC=C[C@H]2OC34C=CCN(c5ccc6ccccc6c5)C(=O)[C@H]3N(CCCO)C(=O)[C@@H]4C12` (stereo partly drawn), for which the z-score was 0.181 (inactive).
For the compound `COC(=O)[C@@]1(Cc2ccc(F)cc2)[C@H]2c3cc(C(=O)N(C)C)n(CCc4ccc(OC)c(Br)c4)c3C[C@H]2CN1C(=O)c1ccccc1`, the z-score is -1.75 (inactive).
As for `[N-]=[N+]=Nc1ccccc1C[C@@]1(C(N)=O)N=C(c2ccc(OCCCO)cc2)O[C@@H]1c1ccccc1N=[N+]=[N-]`, the z-score was 0.587 (inactive).
As to `O=C(NCc1ccc(F)cc1)[C@H]1C[C@H]2C(=O)NCC(=O)N2[C@H]1c1ccc(O)cc1`, the z-score was 0.357 (inactive).
In the case of `C=CCNC(=O)[C@@H]1[C@H]2C(=O)O[C@H](c3ccccc3)[C@H](c3ccccc3)N2[C@H](c2ccccc2OCCO)[C@@]12C(=O)Nc1ccc(C#CCCO)cc12`, the z-score was -2.32 (inactive).
Consider `CCOC(=O)C[C@H]1[C@H](OC(=O)Cc2ccc3c(c2)OCO3)[C@@H](NC(=O)C2CCCCC2)c2cc(OCCCO)ccc2N1C(=O)c1ccccc1`, for which the z-score is 2.81 (inactive).
As for `COc1ccc([Si](C)(C)[C@@H]2[C@@H](CCO)O[C@]3(C(=O)N(Cc4ccccc4)c4ccc(N5CCOC5=O)cc43)[C@H]2C)cc1`, the z-score was 0.519 (inactive).
`C=C(/C(=C/C[C@H](OC(C)=O)c1ccc(CO)o1)c1cnc2ccccc2c1)C(C)C`: the z-score is -0.0554 (inactive).
On to `CCCCCCCCCCC(O)C1C=CC2C(=O)N(c3ccccc3)C(=O)C2N1Nc1ccc(C#N)cc1` (stereo not drawn), for which the z-score was -1.08 (inactive).

A short description of the next experiment: small-molecule binders of probe aLefty1, primary screen, biochemical, small-molecule microarray, 635/667 nm fluorescence (AID 1153).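 Also: score merges spot fluorescence with signal-to-noise ratio from the scanned slide images.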 The note with it: higher = more signal.
In turn, `COc1cc2c(cc1O)C(c1cccs1)N(Cc1cc3c(cc1Br)OCO3)CC2` (stereo not drawn) returned a composite z-score of -0.566.
`CCC#CCN(Cc1ccccc1Br)[C@H](/C=C/C1CC1)[C@@H](O)Cc1ccccc1`: the composite z-score was -0.13.
In the case of `COC(=O)[C@@]1(Cc2ccccc2)[C@H]2c3cc(C(=O)N4CCCC4)n(CCc4ccccn4)c3C[C@H]2CN1C(=O)c1ccccc1`, the composite z-score came to 0.928.
Still for that read-out and setting: the value for `CCCCC(CC)C(O)C1C=CC2C(=O)N(c3ccccc3)C(=O)C2N1Nc1ccccc1F` (stereo not drawn) was -0.0576.
Consider `[N-]=[N+]=Nc1ccccc1[C@@H]1OC(c2ccc(OCCCO)cc2)=N[C@]1(Cc1ccccc1)C(=O)N1CCCCC1`, for which the composite z-score stood at 0.282.
The same measure, in the same setting: to `CC1CC/C=C\[C@H]2OC34C=CCN(C(C)C)C(=O)[C@H]3N(CCO)C(=O)[C@@H]4C2C(=O)O1` (stereo partly drawn) belongs -0.101; to `CCOC(=O)C1=C[C@@H](C(C)(C)C)N(S(=O)(=O)c2ccc(C)cc2)[C@H]1c1cccc2ccccc12`, 0.0927.
In the case of `CC(C)[Si]1(C(C)C)OCc2cc(-c3ccc(-c4ccc(Cl)c(Cl)c4)o3)nc(-c3ccccc3)c21`, the composite z-score was -0.0501.
Same read-out and setting: to `CCCCCCc1nc(Cc2cc(OC)c(OC)c(OC)c2)cc2c1[Si](C(C)C)(C(C)C)OC2` belongs -0.131.
On the same count and under the same terms, the value for `C=CC[C@@H](OC(=O)Nc1ccc(SC)cc1)c1ccc(O)c(F)c1` was -0.0573.
`Cc1ccc(NN2C(C(O)c3c(F)cccc3Cl)C=CC3C(=O)N(C4CCCCC4)C(=O)C32)cc1` (stereo not drawn) came in with a composite z-score of 0.23.
As for `COc1ccc([Si](C)(C)[C@@H]2[C@@H](CC(=O)N(CCO)Cc3ccccc3)O[C@]3(C(=O)N(Cc4cccc(N5CCCCC5=O)c4)c4ccccc43)[C@H]2C)cc1`, the composite z-score worked out at 0.527.
On the same count and under the same terms, the value for `NC(=O)[C@H]1[C@@H]2C(=O)O[C@@H](c3ccccc3)[C@@H](c3ccccc3)N2[C@@H](c2ccc(OCCO)cc2)[C@]12C(=O)Nc1ccc(C#CCCO)cc12` was 0.0753.
`COc1cc(C(O)C2C=CC3C(=O)N(C)C(=O)C3N2Nc2ccccc2)cc(OC)c1OC` (stereo not drawn) gave a composite z-score of 0.923.
Compound `C#Cc1cc2ccccc2oc1=O` returned a composite z-score of 0.228.
In turn, `CC(=O)NCCCC[C@@H]1NC(=O)[C@@H]2C[C@H](C(=O)NCCCCCN)[C@H](c3cccc(OCCO)c3)N2C1=O` yielded a composite z-score of -0.22.
For the compound `COc1ccc(CCNC(=O)[C@@]2(c3ccc([N+](=O)[O-])cc3)CC(=O)N(C3CCCCC3)[C@@H]2c2ccc(CO)cc2)cc1`, the composite z-score is 0.213.
`NCCCCCNC(=O)[C@@H]1C[C@@H]2C(=O)N[C@@H](CCCCN)C(=O)N2[C@@H]1c1ccc(O)cc1` yielded a composite z-score of 0.739.
Same read-out and setting: to `NCCCCCNC(=O)[C@H]1C[C@H]2C(=O)N3CCC[C@H]3C(=O)N2[C@H]1c1cccc(OCCO)c1` belongs 0.984; to `COCCOC(=O)N1C(=O)[C@@]2(c3cc(C#CCCO)ccc31)[C@H](c1ccc(OCCO)cc1)N1[C@H](c3ccccc3)[C@H](c3ccccc3)OC(=O)[C@H]1[C@@H]2C(=O)Nc1nc2ccccc2s1`, 0.181.
In the case of `COC(=O)C1=CC(CCCO)=CC(c2cccs2)N(C)C=C1C(=O)OC` (stereo not drawn), the composite z-score is 0.147.
`COCCOC(=O)N1C(=O)[C@@]2(c3cc(C#CC4(O)CCCCCC4)ccc31)[C@H](c1ccc(O)cc1)N1[C@H](c3ccccc3)[C@H](c3ccccc3)OC(=O)[C@H]1[C@@H]2C(=O)N1CCN(c2ncccn2)CC1` had a composite z-score of 0.477.
Still for that read-out and setting: to `COc1ccc([Si](C)(C)[C@@H]2[C@@H](CCO)O[C@]3(C(=O)N(Cc4cccc(NC(=O)[C@H](C)O)c4)c4ccccc43)[C@H]2C)cc1` belongs 0.286; to `Cc1ccc(S[C@]2(C(=O)O)CC(=O)N(C3CCCCC3)[C@@H]2c2ccc(CO)cc2I)cc1`, 0.32; to `O=C1C[C@]2(c3ccc([N+](=O)[O-])cc3)C(=O)N(C3CC3)c3cc(CO)ccc3[C@H]2N1CC12CC3CC(CC(C3)C1)C2`, 0.599.
Compound `COCCCNC(=O)[C@@]1(Sc2ccc(C)cc2)CC(=O)N(C2Cc3ccccc3C2)[C@@H]1c1ccc(CO)cc1` showed a composite z-score of 0.0653.
With `O=C1OCCC=C[C@H]2OC34C=CCN(c5ccc6ccccc6c5)C(=O)[C@H]3N(CCCO)C(=O)[C@@H]4C12` (stereo partly drawn), the composite z-score is -0.291.
As for `COC(=O)[C@@]1(Cc2ccc(F)cc2)[C@H]2c3cc(C(=O)N(C)C)n(CCc4ccc(OC)c(Br)c4)c3C[C@H]2CN1C(=O)c1ccccc1`, the composite z-score was determined as 1.32.
`[N-]=[N+]=Nc1ccccc1C[C@@]1(C(N)=O)N=C(c2ccc(OCCCO)cc2)O[C@@H]1c1ccccc1N=[N+]=[N-]` yielded a composite z-score of 0.0211.
The compound `O=C(NCc1ccc(F)cc1)[C@H]1C[C@H]2C(=O)NCC(=O)N2[C@H]1c1ccc(O)cc1` gave a composite z-score of 0.239.
`C=CCNC(=O)[C@@H]1[C@H]2C(=O)O[C@H](c3ccccc3)[C@H](c3ccccc3)N2[C@H](c2ccccc2OCCO)[C@@]12C(=O)Nc1ccc(C#CCCO)cc12` gave a composite z-score of -0.674.
For `CCOC(=O)C[C@H]1[C@H](OC(=O)Cc2ccc3c(c2)OCO3)[C@@H](NC(=O)C2CCCCC2)c2cc(OCCCO)ccc2N1C(=O)c1ccccc1`, the composite z-score was -0.06.
In turn, `COc1ccc([Si](C)(C)[C@@H]2[C@@H](CCO)O[C@]3(C(=O)N(Cc4ccccc4)c4ccc(N5CCOC5=O)cc43)[C@H]2C)cc1` gave a composite z-score of 0.042.
Consider `C=C(/C(=C/C[C@H](OC(C)=O)c1ccc(CO)o1)c1cnc2ccccc2c1)C(C)C`, for which the composite z-score stood at 0.215.
Compound `CCCCCCCCCCC(O)C1C=CC2C(=O)N(c3ccccc3)C(=O)C2N1Nc1ccc(C#N)cc1` (stereo not drawn) gave a composite z-score of 0.571.
